# Data taken from the supplement of paper PMC10849652.
# Of roughly 7,900 targets only a part is listed; those with a hit were picked by preference. About 0.6% of all pairs of compound and target were hits.
# Compound: CN1CCC(CNc2ccc3ncc(-c4cccc(OC(F)(F)F)c4)n3n2)CC1
# Assay: log2 fold change, soluble protein after heating vs DMSO (PISA); higher = thermal stabilisation; K562 cells, 10 uM, 30 min; active = over 0.2 and 3.5 SD of the protein, either way, in both replicates (recomputed)
# Outline: (§1)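 K562 cells at 2×10^6 cells/mL were exposed to 10 μM compound for 30 min, then aliquots were heated for 3 min across 48°C-58°C, pooled, and extracted in PBS containing 0.5% NP-40 at 4°C. The supernatant after 21,000xg for 90 min was taken as soluble protein and measured by TMTpro 16plex LC-MS/MS with channel sums equalised. Thermal stability is reported relative to control samples, with values from duplicates. Fold changes are given on a log2 scale.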
# UniProt Q9Y2X3, sequence (Q9Y2X3 whole entry, looked up): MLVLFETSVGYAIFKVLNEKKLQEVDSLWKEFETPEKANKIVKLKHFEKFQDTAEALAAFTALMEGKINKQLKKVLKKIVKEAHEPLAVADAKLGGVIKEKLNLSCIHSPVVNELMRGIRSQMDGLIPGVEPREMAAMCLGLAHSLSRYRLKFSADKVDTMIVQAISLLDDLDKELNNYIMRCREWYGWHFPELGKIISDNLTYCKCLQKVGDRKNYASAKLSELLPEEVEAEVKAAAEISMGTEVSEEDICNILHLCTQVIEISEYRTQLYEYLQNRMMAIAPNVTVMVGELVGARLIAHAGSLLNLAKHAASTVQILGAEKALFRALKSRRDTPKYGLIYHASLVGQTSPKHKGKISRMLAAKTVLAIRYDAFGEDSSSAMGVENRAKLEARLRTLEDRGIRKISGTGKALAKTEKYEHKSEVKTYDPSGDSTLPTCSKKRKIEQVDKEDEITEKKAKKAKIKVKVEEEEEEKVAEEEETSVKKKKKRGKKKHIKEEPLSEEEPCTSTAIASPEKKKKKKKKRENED
# UniProt Q9H3P2, sequence (Q9H3P2 whole entry, looked up): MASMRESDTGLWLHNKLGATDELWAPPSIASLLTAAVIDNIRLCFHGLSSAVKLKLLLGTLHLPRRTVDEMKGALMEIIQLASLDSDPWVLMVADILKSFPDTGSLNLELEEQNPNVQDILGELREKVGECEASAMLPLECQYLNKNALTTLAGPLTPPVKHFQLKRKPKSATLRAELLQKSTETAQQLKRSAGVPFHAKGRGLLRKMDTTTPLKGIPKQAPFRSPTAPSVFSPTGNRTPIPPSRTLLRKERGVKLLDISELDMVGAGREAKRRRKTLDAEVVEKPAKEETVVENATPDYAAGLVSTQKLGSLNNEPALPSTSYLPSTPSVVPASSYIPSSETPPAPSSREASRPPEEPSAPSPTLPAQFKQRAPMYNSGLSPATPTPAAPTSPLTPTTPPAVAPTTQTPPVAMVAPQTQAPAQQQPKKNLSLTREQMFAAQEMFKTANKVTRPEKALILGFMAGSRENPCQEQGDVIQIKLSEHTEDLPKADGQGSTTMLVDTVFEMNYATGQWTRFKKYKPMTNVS
# UniProt Q12968, sequence (Q12968 whole entry, looked up): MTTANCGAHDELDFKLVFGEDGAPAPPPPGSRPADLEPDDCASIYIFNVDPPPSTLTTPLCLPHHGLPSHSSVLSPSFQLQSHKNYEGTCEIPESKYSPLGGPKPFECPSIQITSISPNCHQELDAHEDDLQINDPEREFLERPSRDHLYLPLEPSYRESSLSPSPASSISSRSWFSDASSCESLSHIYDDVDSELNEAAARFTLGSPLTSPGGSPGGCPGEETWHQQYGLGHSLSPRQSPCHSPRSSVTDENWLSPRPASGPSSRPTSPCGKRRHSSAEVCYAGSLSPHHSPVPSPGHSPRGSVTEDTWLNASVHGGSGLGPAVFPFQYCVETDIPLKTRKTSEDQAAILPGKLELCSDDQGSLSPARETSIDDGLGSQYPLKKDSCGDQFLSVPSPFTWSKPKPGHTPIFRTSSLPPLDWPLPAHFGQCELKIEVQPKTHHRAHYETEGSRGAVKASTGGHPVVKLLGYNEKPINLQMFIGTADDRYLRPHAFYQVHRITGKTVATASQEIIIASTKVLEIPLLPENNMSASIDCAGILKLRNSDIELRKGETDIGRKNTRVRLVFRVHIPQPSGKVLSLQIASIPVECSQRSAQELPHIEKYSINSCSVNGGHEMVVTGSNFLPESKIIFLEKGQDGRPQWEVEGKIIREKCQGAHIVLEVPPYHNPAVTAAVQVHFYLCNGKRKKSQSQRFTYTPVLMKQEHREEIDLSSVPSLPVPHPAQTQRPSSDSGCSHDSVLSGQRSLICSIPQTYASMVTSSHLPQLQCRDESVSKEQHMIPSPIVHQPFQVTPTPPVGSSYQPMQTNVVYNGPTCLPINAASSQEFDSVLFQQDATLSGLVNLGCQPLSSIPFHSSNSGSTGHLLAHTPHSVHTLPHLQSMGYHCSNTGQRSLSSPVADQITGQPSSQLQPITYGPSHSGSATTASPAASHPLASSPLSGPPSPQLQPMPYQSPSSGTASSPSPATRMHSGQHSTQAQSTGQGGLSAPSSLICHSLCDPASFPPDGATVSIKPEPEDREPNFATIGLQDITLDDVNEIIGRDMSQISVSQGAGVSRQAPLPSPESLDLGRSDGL
# UniProt Q13469, sequence (Q13469 whole entry, looked up): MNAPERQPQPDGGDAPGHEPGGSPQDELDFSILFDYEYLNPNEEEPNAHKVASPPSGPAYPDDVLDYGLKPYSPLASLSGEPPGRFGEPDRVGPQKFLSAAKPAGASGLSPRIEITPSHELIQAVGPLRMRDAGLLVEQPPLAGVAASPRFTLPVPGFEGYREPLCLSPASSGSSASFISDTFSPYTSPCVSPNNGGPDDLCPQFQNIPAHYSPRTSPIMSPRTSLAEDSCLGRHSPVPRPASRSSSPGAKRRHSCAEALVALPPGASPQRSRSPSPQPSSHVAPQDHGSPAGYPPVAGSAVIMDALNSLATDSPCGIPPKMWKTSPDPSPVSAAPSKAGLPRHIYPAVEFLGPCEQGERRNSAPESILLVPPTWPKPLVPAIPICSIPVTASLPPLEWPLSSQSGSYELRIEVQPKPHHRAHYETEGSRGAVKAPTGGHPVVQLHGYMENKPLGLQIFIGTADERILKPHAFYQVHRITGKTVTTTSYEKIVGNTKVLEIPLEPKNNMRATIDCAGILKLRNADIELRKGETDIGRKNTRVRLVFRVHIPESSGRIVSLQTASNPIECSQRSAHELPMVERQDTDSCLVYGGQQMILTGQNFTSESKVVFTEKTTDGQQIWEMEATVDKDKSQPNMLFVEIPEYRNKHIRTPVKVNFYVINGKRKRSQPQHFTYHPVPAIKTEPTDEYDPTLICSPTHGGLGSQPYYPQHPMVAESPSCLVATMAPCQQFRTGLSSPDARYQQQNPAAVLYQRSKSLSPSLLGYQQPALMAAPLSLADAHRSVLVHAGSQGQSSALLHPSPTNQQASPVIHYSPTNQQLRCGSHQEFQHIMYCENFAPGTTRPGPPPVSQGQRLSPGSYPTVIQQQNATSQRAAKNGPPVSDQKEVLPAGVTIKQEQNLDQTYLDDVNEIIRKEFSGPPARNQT
# UniProt Q13423, sequence (Q13423 whole entry, looked up): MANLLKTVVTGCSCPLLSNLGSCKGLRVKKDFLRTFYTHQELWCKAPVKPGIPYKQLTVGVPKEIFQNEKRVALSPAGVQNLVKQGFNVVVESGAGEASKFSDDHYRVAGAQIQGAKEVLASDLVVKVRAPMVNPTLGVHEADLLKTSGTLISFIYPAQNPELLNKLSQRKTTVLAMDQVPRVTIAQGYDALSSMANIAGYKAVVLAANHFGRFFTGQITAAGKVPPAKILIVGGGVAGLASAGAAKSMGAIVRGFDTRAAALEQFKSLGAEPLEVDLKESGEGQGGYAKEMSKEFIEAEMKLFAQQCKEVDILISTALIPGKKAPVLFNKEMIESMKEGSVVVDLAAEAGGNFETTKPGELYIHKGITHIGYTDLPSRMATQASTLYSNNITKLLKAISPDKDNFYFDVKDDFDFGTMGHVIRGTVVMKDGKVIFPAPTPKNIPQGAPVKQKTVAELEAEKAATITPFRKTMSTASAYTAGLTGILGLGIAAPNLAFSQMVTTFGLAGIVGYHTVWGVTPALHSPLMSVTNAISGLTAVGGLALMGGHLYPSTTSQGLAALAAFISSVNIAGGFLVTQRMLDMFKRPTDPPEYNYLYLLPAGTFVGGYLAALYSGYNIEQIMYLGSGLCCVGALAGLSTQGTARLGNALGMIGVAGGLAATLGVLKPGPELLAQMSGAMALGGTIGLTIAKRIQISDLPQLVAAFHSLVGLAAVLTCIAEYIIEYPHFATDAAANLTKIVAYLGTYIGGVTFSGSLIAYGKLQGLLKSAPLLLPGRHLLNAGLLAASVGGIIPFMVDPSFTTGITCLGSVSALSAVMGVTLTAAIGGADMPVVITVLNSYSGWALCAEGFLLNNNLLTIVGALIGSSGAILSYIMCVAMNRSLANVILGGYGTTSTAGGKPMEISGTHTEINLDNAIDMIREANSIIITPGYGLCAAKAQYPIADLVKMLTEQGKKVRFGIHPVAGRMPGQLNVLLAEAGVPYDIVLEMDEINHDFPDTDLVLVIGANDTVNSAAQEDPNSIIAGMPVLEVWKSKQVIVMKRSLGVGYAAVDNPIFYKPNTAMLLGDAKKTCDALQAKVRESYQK
# UniProt Q86WC4, sequence (Q86WC4 whole entry, looked up): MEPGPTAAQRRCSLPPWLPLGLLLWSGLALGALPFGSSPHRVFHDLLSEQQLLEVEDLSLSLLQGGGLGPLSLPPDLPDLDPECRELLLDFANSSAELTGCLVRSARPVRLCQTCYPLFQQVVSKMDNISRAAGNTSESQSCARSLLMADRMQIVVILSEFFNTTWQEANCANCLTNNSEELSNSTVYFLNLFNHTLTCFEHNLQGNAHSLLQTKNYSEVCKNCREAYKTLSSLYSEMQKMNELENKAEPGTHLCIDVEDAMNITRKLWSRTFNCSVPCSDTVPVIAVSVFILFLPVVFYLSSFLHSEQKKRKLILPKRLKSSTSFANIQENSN
# UniProt P49914, sequence (P49914 whole entry, looked up): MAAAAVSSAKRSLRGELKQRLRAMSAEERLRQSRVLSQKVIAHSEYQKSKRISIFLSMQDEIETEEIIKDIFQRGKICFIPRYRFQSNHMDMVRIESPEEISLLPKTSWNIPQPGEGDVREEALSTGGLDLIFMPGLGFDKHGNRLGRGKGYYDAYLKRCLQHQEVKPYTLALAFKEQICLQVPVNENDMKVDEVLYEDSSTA
# UniProt P68402, sequence (P68402 whole entry, looked up): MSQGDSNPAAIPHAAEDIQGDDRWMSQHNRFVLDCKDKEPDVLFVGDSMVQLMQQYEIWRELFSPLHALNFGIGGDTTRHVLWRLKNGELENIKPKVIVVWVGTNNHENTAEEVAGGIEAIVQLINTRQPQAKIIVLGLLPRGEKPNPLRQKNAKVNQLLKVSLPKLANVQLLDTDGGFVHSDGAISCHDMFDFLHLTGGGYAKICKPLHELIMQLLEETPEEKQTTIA
row,Target,log2 fold change
1,NELFB isoform 2 (UniProt Q8WX92),-0.116 (inactive)
2,MRPL50 (UniProt Q8N5N7),0.308 (inactive)
3,MRPL46 (UniProt Q9H2W6),0.12 (inactive)
4,NOP56 (UniProt O00567),0.168 (inactive)
5,MTHFS (UniProt P49914),-0.019 (inactive)
6,MKNK1 (UniProt Q9BUB5),-0.006 (inactive)
7,NMNAT1 (UniProt Q9HAN9),0.053 (inactive)
8,MT-ATP6 (UniProt P00846),-0.16 (inactive)
9,NFATC3 (UniProt Q12968),0.039 (inactive)
10,NELFA (UniProt Q9H3P2),0.006 (inactive)
11,OSTM1 (UniProt Q86WC4),-0.064 (inactive)
12,NDUFS8 (UniProt O00217),-0.41 (active)
13,MITD1 (UniProt Q8WV92),-0.365 (inactive)
14,NFX1 (UniProt Q12986),0.197 (inactive)
15,NBN (UniProt O60934),-0.116 (inactive)
16,NDUFS7 (UniProt O75251),-0.327 (active)
17,"NA, A0A096LPI6",0.016 (inactive)
18,NSMCE2 (UniProt Q96MF7),0.397 (active)
19,NIPSNAP2 (UniProt O75323),0.028 (inactive)
20,MRPS10 (UniProt P82664),0.068 (inactive)

row,Target,log2 fold change
1,NNT (UniProt Q13423),-0.008 (inactive)
2,NEU1 (UniProt Q99519),-0.079 (inactive)
3,NOL11 (UniProt Q9H8H0),0.126 (inactive)
4,MRPS25 (UniProt P82663),0.036 (inactive)
5,MRPS5 (UniProt P82675),0.102 (inactive)
6,NMT2 (UniProt O60551),-0.208 (inactive)
7,NEDD4L (UniProt Q96PU5),-0.099 (inactive)
8,NR2C2 isoform 2 (UniProt P49116),0.046 (inactive)
9,P4HA2 (UniProt O15460),0.118 (inactive)
10,OSTC (UniProt Q9NRP0),-0.053 (inactive)
11,NFATC2 (UniProt Q13469),-0.102 (inactive)
12,PAFAH1B2 (UniProt P68402),-0.016 (inactive)
13,"NA, A0A0B4J2A0",-0.101 (inactive)
14,OXSM (UniProt Q9NWU1),0.058 (inactive)
15,NDUFA12 (UniProt Q9UI09),-0.632 (active)
16,NOP58 (UniProt Q9Y2X3),0.2 (inactive)
17,MSTO1 (UniProt Q9BUK6),-0.185 (inactive)
18,MRPS27 isoform 2 (UniProt Q92552),-0.001 (inactive)
19,MYL12B (UniProt O14950),0.01 (inactive)

# Compound: CN1CCN(CCOc2cc(OC3CCOCC3)c3c(Nc4c(Cl)ccc5c4OCO5)ncnc3c2)CC1 [saracatinib]
# Assay: as above
# Outline: as §1
row,Target,log2 fold change
1,NELFB isoform 2 (UniProt Q8WX92),-0.016 (inactive)
2,MRPL50 (UniProt Q8N5N7),0.148 (inactive)
3,MRPL46 (UniProt Q9H2W6),-0.071 (inactive)
4,NOP56 (UniProt O00567),-0.034 (inactive)
5,MTHFS (UniProt P49914),-0.023 (inactive)
6,MKNK1 (UniProt Q9BUB5),0.049 (inactive)
7,NMNAT1 (UniProt Q9HAN9),-0.044 (inactive)
8,MT-ATP6 (UniProt P00846),0.253 (inactive)
9,NFATC3 (UniProt Q12968),-0.003 (inactive)
10,NELFA (UniProt Q9H3P2),0.004 (inactive)
11,OSTM1 (UniProt Q86WC4),-0.038 (inactive)
12,NDUFS8 (UniProt O00217),-0.011 (inactive)
13,MITD1 (UniProt Q8WV92),-0.031 (inactive)
14,NFX1 (UniProt Q12986),-0.246 (inactive)
15,NBN (UniProt O60934),-0.008 (inactive)
16,NDUFS7 (UniProt O75251),-0.047 (inactive)
17,"NA, A0A096LPI6",0.05 (inactive)
18,NSMCE2 (UniProt Q96MF7),-0.019 (inactive)
19,NIPSNAP2 (UniProt O75323),-0.017 (inactive)
20,MRPS10 (UniProt P82664),-0.029 (inactive)

row,Target,log2 fold change
1,NNT (UniProt Q13423),0.005 (inactive)
2,NEU1 (UniProt Q99519),-0.044 (inactive)
3,NOL11 (UniProt Q9H8H0),0.093 (inactive)
4,MRPS25 (UniProt P82663),-0.097 (inactive)
5,MRPS5 (UniProt P82675),-0.094 (inactive)
6,NMT2 (UniProt O60551),-0.031 (inactive)
7,NEDD4L (UniProt Q96PU5),-0.014 (inactive)
8,NR2C2 isoform 2 (UniProt P49116),0.052 (inactive)
9,P4HA2 (UniProt O15460),0.002 (inactive)
10,OSTC (UniProt Q9NRP0),0.111 (inactive)
11,NFATC2 (UniProt Q13469),-0.128 (inactive)
12,PAFAH1B2 (UniProt P68402),-0.016 (inactive)
13,"NA, A0A0B4J2A0",0.007 (inactive)
14,OXSM (UniProt Q9NWU1),0.095 (inactive)
15,NDUFA12 (UniProt Q9UI09),0.029 (inactive)
16,NOP58 (UniProt Q9Y2X3),-0.044 (inactive)
17,MSTO1 (UniProt Q9BUK6),0.047 (inactive)
18,MRPS27 isoform 2 (UniProt Q92552),-0.107 (inactive)
19,MYL12B (UniProt O14950),0.057 (inactive)
